According to PubChem BioAssay AID1159580 (chemical genetic matrix, 2015):
The whole screen tested about 5,500 compounds, of which about 2,000 (36%) were called active. Another 18% or so got no clear call; they are omitted. Rule as the data show it: active = normalized growth mostly below about 0.91 (no sharp cut-off); inconclusive = no clear call, values can overlap the other calls; inactive = mostly above about 0.92. This is one part of the list.

Assay: chemical genetic growth profiling, strain panel (AID 1159580);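 also: tested at 20 µM; growth read once vehicle control cultures reached saturation at 30 °C; 1 = growth at the plate median or of vehicle wells; lower values mean less growth of the strain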
Details: S. cerevisiae deletion strains, growth OD

Measured: normalized growth

CCCCCN=C(N)N/N=C\c1c[nH]c2ccc(OC)cc12
inactive: locus YAL013W, strain DEP1, active compounds read low 1.01 | locus YAL021C, strain ccr4, active compounds read low 0.985 | locus YAL026C, strain drs2, active compounds read low 0.928 | locus YAL030W, strain snc1, active compounds read low 1.01 | locus YBL061C, strain skt5, active compounds read low 1.01 | locus YBR009C, strain hhf1, active compounds read low 0.985 | locus YBR021W, strain FUR4, active compounds read low 0.989 | locus YBR023C, strain chs3, active compounds read low 0.988 | locus YBR171W, strain sec66, active compounds read low 1.03 | locus YBR229C, strain ROT2, active compounds read low 1 | locus YBR231C, strain swc5, active compounds read low 1 | locus YBR279W, strain paf1, active compounds read low 1.01 | locus YCL011C, strain gbp2, active compounds read low 1 | locus YCL016C, strain dcc1, active compounds read low 0.985 | locus YCL029C, strain bik1, active compounds read low 1.03 | locus YCL069W, strain vba3, active compounds read low 1.02 | locus YCR088W, strain abp1, active compounds read low 1.02 | locus YDL005C, strain med2, active compounds read low 1.01 | locus YDL035C, strain GPR1, active compounds read low 0.989 | locus YDL040C, strain nat1, active compounds read low 0.998 | locus YDL074C, strain BRE1, active compounds read low 1.01 | locus YDL101C, strain DUN1, active compounds read low 1.01 | locus YDL134C, strain PPH21, active compounds read low 0.997 | locus YDL185W, strain tfp1, active compounds read low 1.06 | locus YDL192W, strain arf1, active compounds read low 1.03 | locus YDR001C, strain nth1, active compounds read low 1.01 | locus YDR069C, strain doa4, active compounds read low 1.02 | locus YDR101C, strain arx1, active compounds read low 1.02 | locus YDR137W, strain rgp1, active compounds read low 1.07 | locus YDR150W, strain NUM1, active compounds read low 1.02 | locus YDR159W, strain sac3, active compounds read low 0.965 | locus YDR162C, strain NBP2, active compounds read low 0.993 | locus YDR195W, strain ref2 1.01 | locus YDR297W, strain sur2, active compounds read low 1 | locus YDR318W, strain mcm21, active compounds read low 1.02 | locus YDR334W, strain swr1, active compounds read low 1.01 | locus YDR335W, strain msn5, active compounds read low 1.01 | locus YDR388W, active compounds read low 1.03 | locus YDR392W, strain spt3, active compounds read low 0.911 | locus YDR502C, strain sam2, active compounds read low 1 | locus YEL003W, strain gim4, active compounds read low 1.01 | locus YEL037C, strain rad23, active compounds read low 1.01 | locus YEL061C, strain CIN8 (second series), active compounds read low 1.01 | locus YEL061C, strain CIN8, active compounds read low 0.994 | locus YER015W, strain faa2, active compounds read low 0.982 | locus YER016W, strain bim1, active compounds read low 1 | locus YER110C, active compounds read low 1.05 | locus YER111C, strain swi4, active compounds read low 1.02 | locus YER155C, strain BEM2 (second series), active compounds read low 0.968 | locus YER155C, strain BEM2, active compounds read low 1.01 | locus YER167W, strain BCK2, active compounds read low 1.01 | locus YFR010W, strain ubp6, active compounds read low 1.03 | locus YGL078C, strain dbp3, active compounds read low 1.02 | locus YGL086W, strain mad1, active compounds read low 1.01 | locus YGL167C, strain pmr1, active compounds read low 1.01 | locus YGL173C, strain kem1, active compounds read low 1.01 | locus YGL227W, strain vid30, active compounds read low 1.02 | locus YGL240W, strain doc1, active compounds read low 1.01 | locus YGL248W, strain PDE1, active compounds read low 1 | locus YGL253W, strain hxk2, active compounds read low 1.03 | locus YGR078C, strain PAC10, active compounds read low 1.02 | locus YGR135W, strain pre9, active compounds read low 1.02 | locus YGR229C, strain SMI1, active compounds read low 0.997 | locus YGR252W, strain gcn5, active compounds read low 1.01 | locus YHR013C, strain ard1, active compounds read low 1.03 | locus YHR027C, strain rpn1, active compounds read low 1 | locus YHR030C, strain SLT2, active compounds read low 1.01 | locus YHR079C, strain IRE1 (second series), active compounds read low 1.01 | locus YHR094C, strain hxt1, active compounds read low 1.02 | locus YHR129C, strain ARP1, active compounds read low 0.999 | locus YHR142W, strain chs7, active compounds read low 0.993 | locus YHR200W, strain rpn10, active compounds read low 1.04 | locus YIL066C, strain RNR3, active compounds read low 0.996 | locus YIL073C, strain SPO22, active compounds read low 1.02 | locus YIL125W, strain kgd1, active compounds read low 1.01 | locus YIR030C, strain dcg1, active compounds read low 1.02 | locus YJL092W, strain hpr5, active compounds read low 1.01 | locus YJL095W, strain BCK1 (second series), active compounds read low 1.01 | locus YJL095W, strain BCK1, active compounds read low 0.987 | locus YJL115W, strain asf1, active compounds read low 1 | locus YJL129C, strain trk1, active compounds read low 1.02 | locus YJL134W, strain LCB3, active compounds read low 1.01 | locus YJL154C, strain vps35, active compounds read low 1.01 | locus YJL164C, strain tpk1, active compounds read low 0.978 | locus YJL166W, strain qcr8, active compounds read low 1.02 | locus YJL168C, strain set2, active compounds read low 1.02 | locus YJL187C, strain SWE1 (second series), active compounds read low 1 | locus YJL187C, strain SWE1, active compounds read low 1
